# Results taken from PubChem BioAssay (NCATS).
# “And” between values parts separate entries of the source, which are not always exact repeats. Identical values can stand only once. Inconclusive results are not listed. Where a call stands in place of a potency, no number is given. The source made the active and inactive calls. Calls come from the whole dose curve; as a rule, active = well fitted curve in the direction sought with a large enough effect; inconclusive = small, poorly fitted or top-dose-only effect, or another doubt; inactive = no such curve, though single readings can be large; an effect the other way counts as inactive or inconclusive.
# Tests used:
# [1] = qHTS of pediatric cancer cell lines to identify multiple opportunities for drug repurposing: Confirmatory screen for Rh18 cells (AID 1347125); note: nearly all actives have a fitted effect of over 55% in size; note: potency is the fitted concentration of half-maximal effect
# How it was run: (§1)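 Cells (500-1,000/well) rested 5 h, then received compounds for 48 h; metabolically active cells were measured by CellTiter-Glo luminescence. Final concentrations spanned up to 46 µM (MIPE, 11-point) or 0.59 nM-46 µM (NPC, 8-point) in primary screens, 11-point in follow-ups.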
# [2] = qHTS of pediatric cancer cell lines to identify multiple opportunities for drug repurposing: Confirmatory screen for Rh30 cells (AID 1347126); note: nearly all actives have a fitted effect of over 55% in size; note: potency is the fitted concentration of half-maximal effect
# How it was run: as §1
# [3] = qHTS of pediatric cancer cell lines to identify multiple opportunities for drug repurposing: Confirmatory screen for SK-N-SH cells (AID 1347129);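 note: cells exposed to compound for 48 h before viability read; nearly all actives have a fitted effect of over 60% in size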; note: potency is the fitted concentration of half-maximal effect
# How it was run: as §1
# [4] = system: Zika virus NS2B-NS3 protease; experiment: Primary screen GU AMC qHTS for Zika virus inhibitors (AID 1347154); note: nearly all actives have a fitted effect of over 70% in size
# How it was run: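 Fluorogenic AMC-substrate cleavage by noncovalent NS2B-NS3 protease complex (25 nM, pH 8.0 Tris buffer with Tween 20) followed for 15 minutes at room temperature (~20% conversion). Percent inhibition from ex340/em450 signal change, fitted by 4-parameter Hill equation.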
# [5] = qHTS of pediatric cancer cell lines to identify multiple opportunities for drug repurposing: Confirmatory screen for Saos-2 cells (AID 1347127); note: nearly all actives have a fitted effect of over 60% in size; note: potency is the fitted concentration of half-maximal effect
# How it was run: as §1
# [6] = target: N-terminal Xaa-Pro-Lys N-methyltransferase 1 (Homo sapiens) (UniProt Q9BV86); experiment: qHTS Assay for Inhibitors of N-terminal methyltransferase 1 (NTMT1): LOPAC validation of the NTMT1 SAHH-coupled ThioGlo3 Assay (AID 1347143);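 note: SAH from peptide methylation measured as thiol fluorescence via SAHH coupling and ThioGlo3; nearly all actives have a fitted effect of over 70% in size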; note: potency is the fitted concentration of half-maximal effect
# N-terminal Xaa-Pro-Lys N-methyltransferase 1 (Homo sapiens), sequence (Q9BV86 whole entry, looked up): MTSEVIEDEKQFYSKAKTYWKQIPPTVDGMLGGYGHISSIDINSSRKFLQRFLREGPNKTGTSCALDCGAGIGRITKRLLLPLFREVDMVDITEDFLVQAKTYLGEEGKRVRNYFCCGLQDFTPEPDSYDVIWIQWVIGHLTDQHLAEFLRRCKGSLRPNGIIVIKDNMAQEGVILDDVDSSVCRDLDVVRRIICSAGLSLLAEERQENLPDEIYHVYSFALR
# How it was run: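 NTMT1 125nM + cpds (various conc.), 1 min RT; add SAM 100uM/SAHH 10uM/ThioGlo3 15uM (addition mix). SAHH-coupled thiol detection, Ex340/Em450, t0 and 30 min RT; signal normalized to background. LOPAC 1280-cpd pilot.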
# [7] = system: Zika virus NS2B-NS3 protease (unlinked); experiment: Optimization of GU AMC qHTS for Zika virus inhibitors: Unlinked NS2B-NS3 protease assay (AID 1347151); note: nearly all actives have a fitted effect of over 80% in size; note: potency is the fitted concentration of half-maximal effect
# How it was run: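 In this qHTS, compounds acted on 25 nM unlinked Zika NS2B–NS3 in pH 8.0 Tris/Tween buffer. Cleavage of an AMC peptide ran 15 min at room temperature, to about 20% conversion.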
# Furin (Homo sapiens) = Furin (Homo sapiens) (UniProt P09958); experiment: Furin counterscreen qHTS for Zika virus inhibitors (AID 1347149);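 note: purified recombinant full-length human furin enzyme at 5 nM; fluorescence gain from furin cutting a BOC-RVRR-AMC peptide substrate over 15 min; top concentration of the series differs between compounds; nearly all actives have a fitted effect of over 70% in size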
# Furin (Homo sapiens), sequence (P09958 whole entry, looked up): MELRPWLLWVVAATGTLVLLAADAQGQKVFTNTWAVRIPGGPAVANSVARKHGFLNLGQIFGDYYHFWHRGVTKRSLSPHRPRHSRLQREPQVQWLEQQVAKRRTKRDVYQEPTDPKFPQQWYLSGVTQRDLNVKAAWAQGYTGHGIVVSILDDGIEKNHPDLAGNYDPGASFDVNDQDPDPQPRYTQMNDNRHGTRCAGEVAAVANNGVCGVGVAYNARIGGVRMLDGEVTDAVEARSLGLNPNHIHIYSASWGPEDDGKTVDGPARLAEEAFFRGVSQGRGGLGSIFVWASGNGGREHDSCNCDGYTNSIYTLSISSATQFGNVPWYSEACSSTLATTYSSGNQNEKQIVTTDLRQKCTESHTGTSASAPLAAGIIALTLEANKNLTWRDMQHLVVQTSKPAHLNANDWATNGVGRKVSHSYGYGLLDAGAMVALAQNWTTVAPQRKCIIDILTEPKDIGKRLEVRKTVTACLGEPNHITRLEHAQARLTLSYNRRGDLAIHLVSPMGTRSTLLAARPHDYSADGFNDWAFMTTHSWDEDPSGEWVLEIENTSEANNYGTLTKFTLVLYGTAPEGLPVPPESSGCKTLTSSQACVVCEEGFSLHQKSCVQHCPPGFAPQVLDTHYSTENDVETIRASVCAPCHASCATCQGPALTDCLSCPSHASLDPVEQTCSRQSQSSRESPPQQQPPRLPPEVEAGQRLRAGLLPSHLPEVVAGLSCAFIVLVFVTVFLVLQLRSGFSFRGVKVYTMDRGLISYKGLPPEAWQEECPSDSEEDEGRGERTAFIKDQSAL
# How it was run: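 Counterscreen measures cleavage of 2 microM BOC-RVRR-AMC, below its ~15 microM Km, by 5 nM full-length human furin at pH 7.0 after a 15-min compound preincubation. Inhibition derives from the 15-min fluorescence increase at 37C.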
# [8] = system: Zika virus NS2B-NS3 protease (linked construct); experiment: Confirmatory screen NINDS AMC qHTS for Zika virus inhibitors (AID 1347152); details: Purified linked NS2B-NS3, AMC substrate fluorescence; note: potency is the fitted concentration of half-maximal effect; nearly all actives have a fitted effect of over 70% in size
# How it was run: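 Concentration-response confirmation used the NINDS linked protease (NS2B hydrophilic domain joined to NS3 protease domain), 1 nM, with a 15-min compound preincubation. Substrate, Nle-KRR-AMC at 10 microM, was read by UV fluorescence before and after 15 min.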
# [9] = system: Zika virus NS2B-NS3 protease (unlinked complex); experiment: Confirmatory screen GU AMC qHTS for Zika virus inhibitors (AID 1347153); details: Recombinant NS2B-NS3 protease, AMC substrate fluorescence
# How it was run: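 Compounds were preincubated 15 min at room temperature with 25 nM noncovalent NS2B-NS3 protease at pH 8.0; AMC substrate added at 10 microM and 15-min fluorescence gain (340/450 nm) converted to percent inhibition, fitted 4-parameter.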
smiles,measurement,setting,value
CN[C@@H](C)C(=O)N[C@H]1CN(C(=O)CC(C)C)CC[C@H]2CC[C@@H](C(=O)NC(c3ccccc3)c3ccccc3)N2C1=O,Potency,[1],inactive
same,Potency,[2],inactive
same,Potency,[3],inactive
same,Potency,[4],inactive
NS(=O)(=O)c1cccc2c1C(=O)c1cccc(O)c1C2=O,Potency,[1],2.33 µM (active)
same,Potency,[2],2.93 µM (active)
same,Potency,[5],928 nM (active)
same,Potency,[3],2.09 µM (active)
same,Potency,[4],inactive
CO[C@H]1C[C@@H]2CC[C@@H](C)[C@@](O)(O2)C(=O)C(=O)N2CCCC[C@@H]2C(=O)O[C@H]([C@H](C)C[C@@H]2CC[C@H](OP(C)(C)=O)[C@H](OC)C2)CC(=O)[C@H](C)C=C(C)[C@@H](O)[C@@H](OC)C(=O)[C@H](C)C[C@H](C)C=CC=CC=C1C,Potency,[1],inactive
same,Potency,[2],18.5 µM (active)
same,Potency,[3],inactive
same,Potency,[4],inactive
O=C1NC(=O)C(=Cc2ccc3c(c2)OC(F)(F)O3)S1,Potency,[1],inactive
same,Potency,[2],inactive
same,Potency,[5],inactive
same,Potency,[3],inactive
same,Potency,[4],inactive
CC(C)n1nc(-c2ccc3oc(N)nc3c2)c2c(N)ncnc21,Potency,[1],1.65 µM (active)
same,Potency,[2],0.293 µM (active)
same,Potency,[5],233 nM (active)
same,Potency,[3],0.59 µM (active)
O=C(O)CCC1CCC(c2cc(F)ccc2F)(S(=O)(=O)c2ccc(Cl)cc2)CC1 (stereo not given),Potency,[1],29.3 µM (active)
same,Potency,[5],inactive
same,Potency,[3],inactive
C=C1C(=O)[C@@]23C(CC[C@@H]1[C@H]2O)[C@@]12CO[C@]3(O)[C@@H](O)[C@@H]1C(C)(C)CC[C@@H]2O (stereo not given in full),Potency,[1],14.7 µM (active)
same,Potency,[2],5.85 µM (active)
same,Potency,[5],10400 nM (active)
same,Potency,[3],10.5 µM (active)
same,Potency,[4],inactive
CN(C)C1CCN(C(=O)c2ccc(NC(=O)Nc3nc(N4CCOCC4)nc(N4CCOCC4)n3)cc2)CC1,Potency,[1],0.293 µM (active)
same,Potency,[2],inactive
same,Potency,[5],329 nM (active)
same,Potency,[3],3.72 µM (active)
same,Potency,[4],inactive
O=C1C(Cl)=C(NCCN2CCOCC2)C(=O)c2ncccc21,Potency,[1],3.29 µM (active)
same,Potency,[2],7.37 µM (active)
same,Potency,[5],1170 nM (active)
same,Potency,[3],7.43 µM (active)
same,Potency,[4],inactive
CNC1CCC(N(Cc2cccc(-c3ccncc3)c2)C(=O)c2sc3c(F)ccc(F)c3c2Cl)CC1 (stereo not given),Potency,[1],inactive
same,Potency,[2],23.3 µM (active)
same,Potency,[3],inactive
same,Potency,[4],inactive
CCOc1ccc(Nc2nc(-c3c(C)nc4ccccn34)cs2)cc1,Potency,[1],inactive
same,Potency,[2],inactive
same,Potency,[4],inactive
CC(=NNC(=S)N1CCC1)c1ccccn1,Potency,[1],inactive
same,Potency,[5],inactive
same,Potency,[4],inactive
COc1ccc(-c2coc3cc(O)cc(O)c3c2=O)cc1,Potency,[1],inactive
same,Potency,[2],inactive
same,Potency,[5],inactive
same,Potency,[4],inactive
CC(=O)O[C@]1(C(C)=O)CC[C@@H]2[C@@H]3C[C@H](C)C4=CC(=O)CC[C@]4(C)[C@H]3CC[C@@]21C,Potency,[5],inactive
same,Potency,[3],inactive
same,Potency,[4],inactive
COc1ccccc1N1CCN(CCCNc2cc(=O)n(C)c(=O)n2C)CC1,Potency,[6],inactive
same,Potency,[7],inactive
same,Potency,[4],inactive
Cc1cccc(C)c1OCC(C)N (stereo not given),Potency,[6],inactive
same,Potency,[7],inactive
same,Potency,[4],inactive
CCN1CCC[C@H]1CNC(=O)c1cc(S(N)(=O)=O)ccc1OC,Potency,[6],inactive
same,Potency,[7],inactive
same,Potency,[4],inactive
O=C(O)CCc1nc(-c2ccccc2)c(-c2ccccc2)o1,Potency,[6],inactive
same,Potency,[4],inactive
CCN(CC)CCNC(=O)c1ccc(N)cc1,Potency,[6],inactive
same,Potency,[7],inactive
same,Potency,[4],inactive
CC(=O)CCCCn1c(=O)c2c(ncn2C)n(C)c1=O,Potency,[6],inactive
same,Potency,[7],inactive
same,Potency,[4],inactive
CC(=O)N[C@@H](CS)C(=O)O,Potency,[6],inactive
same,Potency,[7],inactive
same,Potency,[4],inactive
CC1(C)CCC(CN2CCN(c3ccc(C(=O)NS(=O)(=O)c4ccc(NCC5CCOCC5)c([N+](=O)[O-])c4)c(Oc4cnc5[nH]ccc5c4)c3)CC2)=C(c2ccc(Cl)cc2)C1,Potency,[2],inactive
same,Potency,Furin (Homo sapiens),inactive
same,Potency,[8],6.07 µM (active) and 10.8 µM (active)
same,Potency,[9],8.57 µM (active)
COc1ccc2c(Oc3ccc(NC(=O)c4c(C)n(CC(C)(C)O)n(-c5ccccc5)c4=O)cc3F)ccnc2c1,Potency,[5],inactive
CC(=O)Nc1ccc([C@H](C)C(=O)Nc2ncc(C(C)C)s2)cc1,Potency,[2],2.08 µM (active)
same,Potency,[5],5220 nM (active)
same,Potency,[3],6.62 µM (active)
same,Potency,Furin (Homo sapiens),inactive
same,Potency,[7],inactive
same,Potency,[4],inactive
Clc1ccc(Cn2c(CN3CCCC3)nc3ccccc32)cc1,Potency,[6],inactive
same,Potency,[7],inactive
same,Potency,[4],inactive
CC=C(C)C(=O)O[C@H]1C(C)=C[C@]23C(=O)[C@@H](C=C(CO)[C@@H](O)[C@]12O)[C@H]1[C@@H](C[C@H]3C)C1(C)C,Potency,[1],inactive
same,Potency,[3],inactive
same,Potency,[4],inactive
O=C1NCC2(CCN(CCc3ccccc3)CC2)O1,Potency,[6],inactive
same,Potency,[7],inactive
same,Potency,[4],inactive
O=C(NCCN1CCOCC1)c1ccc(Cl)cc1,Potency,[6],inactive
same,Potency,[7],inactive
same,Potency,[4],inactive
O=c1cc(-c2ccc(O)cc2)oc2cc(O)cc(O)c12,Potency,[5],inactive
same,Potency,[3],inactive
same,Potency,[6],89.1 µM (active)
same,Potency,[4],inactive
C[N+](C)(C)CCCCCC[N+](C)(C)C,Potency,[6],inactive
same,Potency,[7],inactive
same,Potency,[4],inactive
O=c1c(-c2ccc(O)cc2)coc2cc(O)ccc12,Potency,[6],50.1 µM (active)
same,Potency,[7],29.9 µM (active)
CC(C)OC(=O)C(C)(C)Oc1ccc(C(=O)c2ccc(Cl)cc2)cc1,Potency,[6],inactive
